Source: PubChem
Integrin act MD: activates integrin-mediated alleviation for muscular dystrophy; alpha7betagal myoblasts, beta-gal FDG fluorescence, 48 h; Potency, µM (series often up to 38.3 µM), without a hit: at the top dose activation, most hits filed as activators; hit rate 0.064% among 350,000;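 further: 100% = response of the positive control SU9516; nearly all actives have a fitted effect of over 60% in size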
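alpha7betagal+/- myoblasts (passage 13, 250/well) treated 48 h at 37C with compounds at 1:260 dilution of DMSO stock. Lysed, then beta-galactosidase activity read as FDG fluorescence (ex 480/em 540) after 30 min, with pre-read for autofluorescence.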
HEK293 tox: cytotoxicity counter-screen for GLP-1 receptor inverse agonists | HEK293 cAMP-luciferase reporter cells, luminescence, 24 h | Potency, µM (top dose mostly 38.3 µM), for inactives: at the top dose activity change, negative = inhibition, actives largely listed as inhibitors | hit rate 0.13% among 410,000 | AID 624418;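 further: loss of luciferase light is scored as toxicity; on the % scale 0 is the no-effect control and ±100 the full control effect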
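Here, cytotoxicity is scored as loss of luminescence. The MLSMR collection was tested on cells seeded in medium containing 10% Nu serum, with a 24 hr compound exposure preceded by 12 hours of culture.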
GLP1R inv ag: inverse agonists of human GLP-1 receptor | P43220 | HEK293 GLP-1R CRE-luciferase, luminescence, 24 h; GLP-1R form is constitutively active | Potency, µM (titrated, usually from 38.3 µM), for the others: top-dose activity change, negative = inhibition, hits mostly inhibitors | hit rate 1.6% among 410,000; further: on the % scale 0 is the no-effect control and ±100 the full control effect; nearly all actives have a fitted effect of over 55% in size
Target sequence (P43220 whole entry, looked up): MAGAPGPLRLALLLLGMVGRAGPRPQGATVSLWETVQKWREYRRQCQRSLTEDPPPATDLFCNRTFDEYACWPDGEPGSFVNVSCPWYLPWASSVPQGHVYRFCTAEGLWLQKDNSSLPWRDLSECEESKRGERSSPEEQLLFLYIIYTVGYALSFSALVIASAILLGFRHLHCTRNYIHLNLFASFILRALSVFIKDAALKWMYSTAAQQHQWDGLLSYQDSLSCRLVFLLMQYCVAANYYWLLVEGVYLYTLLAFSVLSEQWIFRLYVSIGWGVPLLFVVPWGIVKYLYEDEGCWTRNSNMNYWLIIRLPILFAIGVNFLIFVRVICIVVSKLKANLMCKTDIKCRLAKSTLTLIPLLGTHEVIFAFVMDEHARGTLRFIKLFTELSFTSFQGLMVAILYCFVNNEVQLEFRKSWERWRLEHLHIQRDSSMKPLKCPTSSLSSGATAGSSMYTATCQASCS
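Assay principle: reduced luminescence from a cAMP-responsive reporter in HEK293 cells co-expressing a constitutively active GLP-1R. Conditions: 24 hr compound incubation, 37 deg C, 5% CO2.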
GLP1R ag: GLP-1 receptor (human) agonism | P43220 | HEK293 GLP-1R CRE-luciferase, luminescence, 4-6 h; cells express a hypersensitive GLP-1R form | Potency, µM (series often up to 45.6 µM), for the others: at the top dose activation, most hits filed as activators | hit rate 0.007% among 380,000; further: % of control where 0% means no effect
BRCA1 expr act: BRCA1 expression activation | AID 624202 | hit rate 1.1% among 380,000 | MCF7-BRCA1-FFLuc reporter, luminescence, 48 h; response scale: scaled: vehicle 0%, 10 µM genistein 100% | Potency, µM (highest dose often 46.1 µM), for the others: at the highest dose activation, actives largely listed as activators; further: nearly all actives have a fitted effect of over 80% in size
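48 h compound treatment of MCF7-BRCA1-FFLuc cells (phenol-red free MEM, 37 °C), then 15 min with luciferase substrate and luminescence imaging.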
An asterisk follows results filed as active; ? = inconclusive; nt = no result shown; [ ] = remark or other dose. This is a sample that favours compounds with a hit; in the whole collection about 2.7% have one here. The call rests on the fitted dose curve; in most records, active means well fitted curve in the direction sought with a large enough effect; inconclusive means small, poorly fitted or top-dose-only effect, or another doubt; inactive means no such curve, though single readings can be large; an effect the other way counts as inactive or inconclusive. Potency means the concentration at half of the fitted maximal effect.

SMILES	Integrin act MD	HEK293 tox	GLP1R inv ag	GLP1R ag	BRCA1 expr act
CC(C)(CNC(=O)/C=C/c1ccc(F)cc1)CNC(=O)/C=C/c1ccc(F)cc1	3%	-2%	6.3µM*	10%	23%
Cc1ccc(NC(=O)Cn2c(=O)n(Cc3ccc4c(c3)OCO4)c(=O)c3ccc(C(=O)NC4CCCCC4)cc32)cc1	nt	0%	4%	2%	16%
O=S(=O)(/C=C/C=C/S(=O)(=O)c1ccccc1)c1ccccc1	-53%	0.63µM*	-75%	-34%	-104%
O=C1CSC(=Nc2ccc(Cl)cc2)N1Cc1ccco1	7%	17%	8.9µM*	14%	-1%
CCN(CC)CCCNc1oc(-c2ccc(OC)c(OC)c2)nc1C#N	-16%	-9%	?	-2%	-3%
O=C(Cc1ccccc1)NC1CC(=O)N(c2ccc3c(c2)OCCO3)C1 (configuration not stated)	nt	2%	-8%	1%	4%
CC1CCN(c2ccc(NC(=O)c3cccc(Cl)c3)cc2C(=O)O)CC1	nt	2%	16%	nt	nt
CCc1ccc(-n2nc(C)c3c(C(=O)Nc4cc(OC)cc(OC)c4)cc(C)nc32)cc1	nt	0%	5µM*	nt	nt
COc1cccc(N2CCN(C(=O)Cn3ncc4c(=O)oc5ccccc5c43)CC2)c1	nt	-7%	-10%	-1%	-11%
CC(=O)c1c(C)[nH]c(C(=O)Nc2nc(C)cs2)c1C	10%	-2%	2.2µM*	-1%	-54%
C/C(=N\Nc1ccccn1)c1ccc(N2CCOCC2)cc1	12%	-15%	20%	-3%	4.5µM*
N#Cc1cccc(NC(=O)Nc2cccs2)c1	0%	4%	?	2%	15%
Cn1nccc1C(=O)Nc1ccc2c(c1)OCO2	19%	-1%	8%	-3%	13µM*
C=CCN1C(=O)C(Cc2ccccc2)S/C1=N/N=C/c1cccs1 (configuration not stated)	6%	12%	11µM*	7%	-6%
O=[N+]([O-])c1ccc(-c2nc(-c3ccncc3)no2)cc1	4%	-1%	10%	13%	2.5µM*
COc1ccc(C(CNC(=O)COc2ccc(Br)cc2F)N2CCCC2)cc1 (configuration not stated)	-17%	8%	13µM*	5%	3%
Nc1nc(N)c(S(=O)(=O)c2ccccc2)c(Nc2ccc(F)cc2)n1	nt	10%	0%	18%	-3%
c1ccc(CN2CCCC3(CCCN(Cc4nc(COc5ccccc5)no4)C3)C2)cc1 (configuration not stated)	-13%	0%	?	12%	-6%
O=C(CSc1nc2ccccc2nc1SCC(=O)N1CCCCC1)N1CCCCC1	17%	?	10µM*	-1%	-24%
O=C(NCCCN1CCOCC1)c1ccc(Sc2ccccc2Cl)c([N+](=O)[O-])c1	-5%	-11%	3.5µM*	0%	-39%
CC(C)(C)c1ccc(O)c(N=Cc2cccc([N+](=O)[O-])c2)c1	nt	nt	nt	nt	28%
CCc1ccc(C2=C(C)C(N3CCC(C(=O)NCc4ccc(C)o4)CC3)=NS2(=O)=O)cc1	nt	-10%	-12%	nt	nt
CCOc1cccc(/C=C(/C#N)c2nc3ccccc3[nH]2)c1OCC(=O)O	-8%	1%	21%	-4%	-10%
COc1ccc(-c2[nH]c3ccccc3c2SCCNC(=O)c2cc3ccccc3oc2=O)cc1	8%	-16%	?	-2%	-53%
CCCn1c(NCc2cccc(OC)c2O)nc2ccccc21	22%	28%	-23%	5%	6.3µM*
SMILES	Integrin act MD	HEK293 tox	GLP1R inv ag	GLP1R ag	BRCA1 expr act
CC(=O)Nc1ccc(-c2csc(Nc3ncccn3)n2)cc1	25%	6%	8%	-5%	3.5µM*
CCN(CC)c1ccc(NC(=O)CN2CCN(c3ccc(F)cc3)CC2)cc1	10%	-3%	10µM*	-1%	-1%
CCC1CN(C(=O)N2CCC(C(=O)NCCc3ccc(Cl)cc3)CC2)c2ccccc2O1 (configuration not stated)	nt	-2%	?	nt	nt
COc1ccccc1C(=O)Nc1ccc(-c2cc(C(F)(F)F)nn2-c2ccccc2)cc1	nt	?	5.6µM*	nt	nt
CCOC(=O)C(=CNNc1cccc(Cl)c1)C(=O)OCC	-3%	-3%	5µM*	-3%	-39%
CCOC(=O)c1scc(-c2ccccc2)c1S(=O)(=O)N1CCN(c2ccc(Cl)cc2)CC1	nt	0%	?	nt	nt
NC(=O)c1cccnc1Nc1cccc(F)c1	16%	-9%	6%	1%	-1%
CN(C)c1ccc(/C=C2/CCc3ccccc32)cc1	nt	nt	nt	nt	-24%
COc1ccc(N2CCN(c3ncnc4scc(-c5ccc(F)cc5)c34)CC2)cc1	-35%	-11%	?	1%	-88%
CCOc1ccc2ccccc2c1C(=O)N1CCN(c2ccccc2)CC1	-6%	?	7.9µM*	7%	-65%
Cc1ccnc(NC(=O)/C=C/c2ccccc2Cl)c1	-6%	5%	10µM*	0%	?
O=C(NC1CCCC1)C(c1ccccc1)N(C(=O)c1ccco1)C1CCCC1 (configuration not stated)	-21%	?	13µM*	5%	-1%
COc1ccc(C(=O)O/N=C(\N)c2ccc(OC)c(OC)c2)cc1	?	-5%	2%	1%	13µM*
O=C(NCCc1c[nH]c2ccccc12)C(=O)Nc1ccccc1	1%	-13%	?	14%	11µM*
Cc1ccc2onc(CC(=O)N3CCN(c4ccccc4)CC3)c2c1	nt	2%	1%	nt	nt
CC(OC(=O)c1cccs1)C(=O)NC1CCCCC1C (configuration not stated)	-2%	0%	-27%	6%	1%
CC(C)(C)c1ccc(C(=O)Nc2cc(-c3ccccc3)nn2-c2ccccc2)cc1	nt	-10%	-31%	nt	0%
Cc1ccc(Nc2nc3ccccc3c3nnc(C)n23)c(C)c1	nt	-12%	15%	nt	nt
CNS(=O)(=O)c1cn(CC(=O)N2CCN(c3cccc(Cl)c3)CC2)cc1S(=O)(=O)NC	nt	-7%	-5%	nt	nt
COc1ccc(NC(=O)C(=O)NCC2CCCN2S(=O)(=O)c2cc(C)ccc2C)cc1 (configuration not stated)	-4%	?	4µM*	-4%	-60%
CNC(=S)NN=C(C)CCCC(C)=NNC(=S)NC	-52%	1.8µM*	?	-4%	-25%
CN(C)CCCNC(=O)c1cc(C(=O)c2ccccc2)c[nH]1	42%	-12%	-18%	-2%	16%
COc1cccc(N2CCN(C(=O)Cn3c(-c4cccs4)cc4ccccc43)CC2)c1	nt	5%	?	nt	nt
O=C(Nc1nc(-c2cccs2)cs1)c1ccc(S(=O)(=O)N2CCCCC2)cc1	-1%	-12%	?	-12%	-29%
